Measured values published in PubChem BioAssay AID1159580 (chemical genetic matrix, 2015).
“And” between values parts separate entries of the source, which are not always exact repeats. Equal entries are not always repeated. Out of some 5,500 compounds screened, about 2,000 (36%) were called active. Roughly 18% stayed inconclusive and do not appear here. Rule as the data show it: active = normalized growth mostly below about 0.91 (no sharp cut-off); inconclusive = no clear call, values can overlap the other calls; inactive = mostly above about 0.92. The list shows a part of the results.

Test: chemical genetic growth profiling, strain panel (AID 1159580);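 also: tested at 20 µM; growth read once vehicle control cultures reached saturation at 30 °C; 1 = growth at the plate median or of vehicle wells; lower values mean less growth of the strain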
Conditions: S. cerevisiae deletion strains, growth OD

Measured: normalized growth

C[C@H]1[C@H](C)CC[C@]2(C(=O)O)CC[C@]3(C)C(=CCC4[C@@]5(C)C[C@@H](O)[C@H](O)[C@@](C)(CO)C5[C@H](O)C[C@]43C)[C@H]12 (some centres not stated)
inactive: locus YAL021C, strain ccr4, stronger effect = lower value 1.01 | locus YAL026C, strain drs2, stronger effect = lower value 0.963 | locus YAL030W, strain snc1, stronger effect = lower value 0.973 | locus YBL061C, strain skt5, stronger effect = lower value 0.952 | locus YBR009C, strain hhf1, stronger effect = lower value 0.936 | locus YBR021W, strain FUR4, stronger effect = lower value 0.957 | locus YBR023C, strain chs3, stronger effect = lower value 0.942 | locus YBR171W, strain sec66, stronger effect = lower value 0.951 | locus YBR229C, strain ROT2, stronger effect = lower value 0.987 | locus YBR231C, strain swc5, stronger effect = lower value 0.953 | locus YBR279W, strain paf1, stronger effect = lower value 0.948 | locus YCL011C, strain gbp2, stronger effect = lower value 0.968 | locus YCL016C, strain dcc1, stronger effect = lower value 0.956 | locus YCL029C, strain bik1, stronger effect = lower value 0.981 | locus YCL061C, strain MRC1, stronger effect = lower value 0.971 | locus YCL069W, strain vba3, stronger effect = lower value 0.973 | locus YCR088W, strain abp1, stronger effect = lower value 0.961 | locus YDL005C, strain med2, stronger effect = lower value 0.948 | locus YDL035C, strain GPR1, stronger effect = lower value 0.972 | locus YDL040C, strain nat1, stronger effect = lower value 0.965 | locus YDL074C, strain BRE1, stronger effect = lower value 0.895 | locus YDL101C, strain DUN1, stronger effect = lower value 0.973 | locus YDL185W, strain tfp1, stronger effect = lower value 1.01 | locus YDR001C, strain nth1, stronger effect = lower value 0.969 | locus YDR069C, strain doa4, stronger effect = lower value 0.936 | locus YDR101C, strain arx1, stronger effect = lower value 0.967 | locus YDR150W, strain NUM1, stronger effect = lower value 0.996 | locus YDR162C, strain NBP2, stronger effect = lower value 0.954 | locus YDR297W, strain sur2, stronger effect = lower value 0.96 | locus YDR318W, strain mcm21, stronger effect = lower value 0.982 | locus YDR334W, strain swr1, stronger effect = lower value 0.978 | locus YDR335W, strain msn5, stronger effect = lower value 0.967 | locus YDR392W, strain spt3, stronger effect = lower value 0.916 | locus YDR502C, strain sam2, stronger effect = lower value 0.937 | locus YEL003W, strain gim4, stronger effect = lower value 0.954 | locus YEL037C, strain rad23, stronger effect = lower value 0.969 | locus YEL061C, strain CIN8 (second series), stronger effect = lower value 0.955 | locus YEL061C, strain CIN8, stronger effect = lower value 0.961 | locus YER015W, strain faa2, stronger effect = lower value 0.959 | locus YER016W, strain bim1, stronger effect = lower value 0.971 | locus YER110C, stronger effect = lower value 0.978 | locus YER111C, strain swi4, stronger effect = lower value 0.955 | locus YER155C, strain BEM2, stronger effect = lower value 0.985 | locus YER167W, strain BCK2, stronger effect = lower value 0.977 | locus YFR010W, strain ubp6, stronger effect = lower value 0.938 | locus YGL078C, strain dbp3, stronger effect = lower value 0.939 | locus YGL167C, strain pmr1, stronger effect = lower value 0.962 | locus YGL173C, strain kem1, stronger effect = lower value 0.949 | locus YGL227W, strain vid30, stronger effect = lower value 0.975 | locus YGL248W, strain PDE1, stronger effect = lower value 0.994 | locus YGL253W, strain hxk2, stronger effect = lower value 0.971 | locus YGR135W, strain pre9, stronger effect = lower value 0.943 | locus YGR252W, strain gcn5, stronger effect = lower value 0.849 | locus YHR013C, strain ard1, stronger effect = lower value 1.03 | locus YHR027C, strain rpn1, stronger effect = lower value 0.974 | locus YHR030C, strain SLT2, stronger effect = lower value 1 and 0.976 | locus YHR079C, strain IRE1 (second series), stronger effect = lower value 0.968 | locus YHR079C, strain IRE1, stronger effect = lower value 0.979 | locus YHR094C, strain hxt1, stronger effect = lower value 0.977 | locus YHR129C, strain ARP1, stronger effect = lower value 0.998 | locus YHR142W, strain chs7, stronger effect = lower value 0.949 | locus YHR200W, strain rpn10, stronger effect = lower value 0.944 | locus YIL066C, strain RNR3, stronger effect = lower value 0.985 | locus YIL073C, strain SPO22, stronger effect = lower value 1.02 | locus YIL125W, strain kgd1, stronger effect = lower value 0.947 | locus YIR030C, strain dcg1, stronger effect = lower value 0.971 | locus YJL092W, strain hpr5, stronger effect = lower value 0.963 | locus YJL095W, strain BCK1 (second series), stronger effect = lower value 0.972 | locus YJL115W, strain asf1, stronger effect = lower value 0.967 | locus YJL129C, strain trk1, stronger effect = lower value 0.937 | locus YJL134W, strain LCB3, stronger effect = lower value 0.991 | locus YJL154C, strain vps35, stronger effect = lower value 0.968 | locus YJL164C, strain tpk1, stronger effect = lower value 0.944 | locus YJL166W, strain qcr8, stronger effect = lower value 0.948 | locus YJL168C, strain set2, stronger effect = lower value 0.982 | locus YJL187C, strain SWE1 (second series), stronger effect = lower value 0.959 | locus YJR043C, strain POL32, stronger effect = lower value 0.985
active: locus YAL013W, strain DEP1, stronger effect = lower value 0.769 | locus YDL192W, strain arf1, stronger effect = lower value 0.91 | locus YDR137W, strain rgp1, stronger effect = lower value 0.794 | locus YDR159W, strain sac3, stronger effect = lower value 0.854 | locus YDR195W, strain ref2 0.84 | locus YDR388W, stronger effect = lower value 0.911 | locus YER155C, strain BEM2 (second series), stronger effect = lower value 0.863 | locus YGL086W, strain mad1, stronger effect = lower value 1.18 [resistant] | locus YGL240W, strain doc1, stronger effect = lower value 0.886
0.944 (inactive) and 0.792 (active): locus YJL095W, strain BCK1, stronger effect = lower value
